Experimental data from PubChem BioAssay (NCI).
This is part of a sample that, as a whole, favours compounds with a hit. Of some 83,000 tested, about 20% had one in any assay.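 Method: cells in 96-well plates; compound added at one concentration; 48 h incubation; percent growth measured; values under 10 scored active.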 Values without a mark were called inactive. Active and inactive are the calls of the source.

These compounds were tested on A498 renal (assay: NCI-60 one-dose screen, 48 h (100 = growth as untreated, 0 = no growth, -100 = all killed)). Details: 10 µM unless noted.
`NC(=O)C(=O)c1ccccc1NC=O` gave a growth of 120%. `N#Cc1c(-c2ccccc2)[nH]c2ncc(-c3ccccc3)n2c1=O` showed a growth of 102%. `O=S(=O)(Nc1cc(Cl)ccc1Cl)c1ccc(-c2cnc(C3CC3)o2)cc1` was tested, and the growth was -7.01% (active). For `COc1cc(C2CC(c3ccc(Nc4nc(Nc5ccc(Cl)cc5)nc(Nc5ccc(Cl)cc5)n4)cc3)=NN2C(C)=O)cc(OC)c1OC` (stereo unspecified), the growth was 113%. For `N#Cc1c(-c2ccc(Cl)cc2)c(C#N)c2c(C#N)c(N)nn2c1N`, the growth was 78.2%. Work on `CC(=O)N1N=C(c2ccc(Nc3nc(Nc4ccccc4)nc(Nc4ccccc4)n3)cc2)CC1c1cccc([N+](=O)[O-])c1` (stereo unspecified) yielded a growth of 94.5%. Compound `N#CC1=C(c2ccccc2)Nc2c(c(-c3ccc(Cl)cc3)nn2-c2ccccc2)C12C(=O)Nc1ccc(Cl)cc12` (stereo unspecified) has a growth of 69%. `O=C(Nc1nc2ccc(C(=O)N3CCN(/C=C/c4ccccc4)CC3)cc2s1)c1ccc(NCCc2ccccc2)c([N+](=O)[O-])c1` gave a growth of 48.3%. `Cc1ccc(/C=C2\COc3ccc(O)cc3C2=O)cc1` showed a growth of 109%. `CCNCCNc1cc(C2CCCCC2)c(C#N)c2nc3ccccc3n12` was tested, and the growth was -25.1% (active). `Nc1c(C(=O)Nc2ccncc2)sc2nc3c(cc12)C(O)CCC3` (stereo unspecified) gave a growth of 112%. `C=CCN=c1sc2c(n1NC(=O)c1cc3ccc1CCc1ccc(cc1)CC3)C(=O)c1ccccc1C2=O` showed a growth of 56%. With `Cc1nc2sc(C(=O)Nc3cccc(Br)c3)c(N)c2cc1C(O)c1ccccc1` (stereo unspecified) the growth was 5.68% (active). Compound `Cc1cc(S(=O)(=O)/N=C(\N)n2nc(C)c(C)c2C)c(SCc2ccccc2)cc1Cl` has a growth of 85.1%. `Oc1ccc(Cl)cc1/C=N\NC(=S)N/N=C/c1cc(Cl)ccc1O` showed a growth of 37.5%. `O=C(/C=C/c1cccs1)Nc1ncc(Cc2ccccc2F)s1` was tested, and the growth was 4.45% (active). In the case of `COC(=O)CC[C@H](C)[C@H]1CC[C@H]2[C@@H]3CC[C@@H]4CC5(CC[C@]4(C)[C@H]3CC(=O)[C@]12C)Nc1ccccc1NC5=NC(C)(C)C` (stereo partly specified), the growth is reported as 63.5%. With `CC1CCc2c(C(=O)Nc3ncc(Cc4cccc([N+](=O)[O-])c4)s3)csc2C1` (stereo unspecified) the growth was 10.7%. For `O=C1/C=C/[C@@H](O)[C@@H]2C[C@@H](O)C[C@H]2/C=C/CCC[C@H](CCc2ccccc2)O1`, the growth was -28.2% (active). `O=C(Nc1ccccc1O)c1ccc(CNC(=O)c2sccc2Nc2ccnc(C(F)(F)F)c2)cc1` was tested, and the growth was 6.31% (active). With `COc1ccc(C(=O)/C=C/c2c(C(F)(F)F)nc3ccccn23)cc1OC` the growth was 65.8%. `CCC(=C(c1ccc(OCCN2CCCCC2)cc1)c1ccc(OCCN2CCCCC2)cc1)c1ccc(Cl)cc1` was tested, and the growth was -81.4% (active). `O=C1Nc2ccc(C(=O)O)cc2/C1=N/c1nnc(Sc2ccccc2)s1` gave a growth of 86.8%. For `CCN1CCN(C(=O)[C@]23CCC(C)(C)C[C@@H]2C2=CC[C@@H]4[C@@]5(C)CCC(=O)C(C)(C)[C@@H]5CC[C@@]4(C)[C@]2(C)CC3)CC1`, the growth was -7.95% (active). Compound `Nc1ncnc2c1C(c1ccccc1)c1ccc3ccccc3c1O2` (stereo unspecified) has a growth of 94.7%. Work on `Cn1cc(-c2ccc3nc(-c4ccc(CC(=O)ONc5cc(C(C)(C)C)on5)cc4)cnc3c2)cn1` yielded a growth of 15.6%. For `Cc1ccc2c(c1)=C/C(=C\c1cc(-c3ccccc3)oc1O)C(=O)N=2`, the growth was 96.6%. In the case of `COc1ccc(-c2nc3c(ncc4ccc(=O)[nH]c43)s2)cc1`, the growth is reported as 42.3%. In the case of `CC1CN(S(=O)(=O)c2oc(-c3ccc(Cl)cc3)nc2C#N)CC(C)O1` (stereo unspecified), the growth is reported as 78.7%. `C#CCOC(=O)/C=C/c1cn(-c2ccccc2)nc1-c1ccc(OC)cc1` showed a growth of 81.7%. Work on `O=C(Nc1cccc(Cl)c1)Nc1cccc(Cn2c(=O)[nH]c3ccc(Oc4ncccn4)cc3c2=O)c1` yielded a growth of 48.7%. With `COc1ccc(/C=C/C(=O)c2cc3c(N)c(C(=O)Nc4cccc5ccccc45)sc3nc2C)cc1` the growth was 44.2%. `CCCNc1nc2ccccc2c2c1S(=O)(=O)c1ccc(Cl)cc1C2=O` showed a growth of 31.1%. Work on `NC(=O)CSc1oc(-c2ccccc2)nc1S(=O)(=O)c1ccc(Br)cc1` yielded a growth of 61.4%. Work on `N#CSc1c[nH]c2cccc(/C=C/C(=O)/C=C(/C=C/c3cccc4[nH]cc(SC#N)c34)OB(F)F)c12` yielded a growth of 28.2%. Compound `C=C1C(=O)O[C@H]2[C@H]1CC/C(COC(=O)NCc1ccc(Cn3c(=O)sn(CCCCC)c3=O)cc1)=C\CC[C@@]1(C)O[C@@H]21` has a growth of 84.9%.
